Screening results (PubChem)
Only a selection was taken, and hits are over-represented in it overall.
Pf Dd2 inh = inhibitors of Plasmodium falciparum Dd2 growth | AID 1347417 | Potency, µM (highest dose often 28.9 µM), for the others: at the highest dose activity, negative = inhibition, most hits filed as inhibitors | 120,000 compounds, 4.3% hits | P. falciparum Dd2 growth, SYBR Green, 72 h; active = well fitted inhibition curve with a large enough effect;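 note: plate controls were DMSO vehicle for no effect and reference drug for full effect; nearly all actives have a fitted effect of over 65% in size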
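Readout: SYBR Green fluorescence, 485 nm excitation, 535 nm emission, after ~16 h lysis at 37C. Before that, Dd2-infected red cells (2.5% hematocrit) grew 72 h with compound, 29 uM top final concentration.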
* hit, by the source's call; i = inactive; [ ] = another dose, or the depositor's remark. Potency is the fitted concentration of half-maximal effect.

SMILES	Pf Dd2 inh
O=C(N[C@H]1CCN2C(=O)c3cc(/C=C/c4ccc(O)cc4)ccc3NC(=O)[C@H]12)c1cnccn1	-20.9%
CCOC(=O)C1(Cc2ccccc2Cl)CCN(C(=O)c2ccsc2)CC1	-6.2%
Cc1noc(C)c1C(=O)N1Cc2ccccc2CC2(CCN(C)C2)C1 (stereo not drawn)	10µM*
COC(=O)c1c(NC(=O)c2ccc(S(=O)(=O)N3CCCC(C)C3)cc2)sc2c1CCN(C(C)C)C2 (stereo not drawn)	8.91µM*
CCNC(=O)NC[C@H]1O[C@H](Cc2cc(CN3CCOCC3)on2)CC[C@@H]1O	-9.5%[44.1 µM]
O=C(CCC1N=C2c3ccccc3N=C(SCc3cccc(Cl)c3)N2C1=O)N1CCN(c2ccccc2)CC1 (stereo not drawn)	11.2µM*
O=C(Cn1ccn2nc(-c3ccccc3)c(CO)c2c1=O)N1CCN(c2ccccc2F)CC1	-1.2%
O=C(c1cn(-c2ccccc2)nn1)N(Cc1cccnc1)C1CCNCC1	i
Cn1nccc1C(=O)NCC1CCCCC(=O)N1 (stereo not drawn)	i
Cc1ccc(NC(=O)[C@H]2CN(Cc3ccccc3)C[C@H]2C(=O)O)cc1	-14.8%
COc1ccc(OC2CN([S+](=O)([O-])c3cccs3)C2)cc1	-3.2%
CNC(=O)[C@@H]1C[C@H](n2cc(C(C)(C)NC(=O)c3ccccc3OC)nn2)CN1	6.7%
COc1ccc(OC)c(S(=O)(=O)N2Cc3ccccc3CC2C(=O)Nc2ccc(Cl)cc2)c1 (stereo not drawn)	i
CCOC(=O)c1cc(-c2ccc(C)cc2)n(CC(=O)Nc2cc(C)ccc2C)c1C	2.6%
CC1=C[C@@H](CNC(=O)CC2(CC(=O)O)CCCC2)[C@H](C(C)C)C[C@H]1Cc1nc2ccc(C)cc2[nH]1	-11.7%
Cc1ccc(Cn2c(CN3CCC(C(=O)NCCc4ccccc4)CC3)cc3ccccc32)cc1	7.94µM*
COc1ccc2c(c1)c(=O)c(S(=O)(=O)c1ccccc1)cn2CC(=O)Nc1ccc2c(c1)OCO2	-2.3%
CCOC(=O)C1(Cc2ccc(Cl)cc2)CCNCC1	3.55µM*
COC[C@@H]1CN(S(=O)(=O)c2cnc[nH]2)C[C@H]1c1ccccn1	19.4%
COCCCNC(=O)N1C[C@@H]2CCCN3CCC[C@@H]([C@H]23)[C@H]1CCCC(=O)NCC1CC1	-15.9%
CCCCc1nn(CC(=O)N(C)Cc2ccc(C)o2)c(=O)n1CC	9.5%
Cc1cc(C[C@@H]2COC[C@@H]2NC(=O)C2CCN(C(=O)C3CC3)CC2)on1	6.8%
COCC[C@]1(O)CCN(C(=O)c2cccc(OC)c2C)C[C@H]1C	2.3%
Cc1ccc(-c2cn3c(n2)N(C(=O)c2cnn4cccnc24)CCC3)cc1	-6.4%
COc1ccc(NC(=O)c2ccc(-c3nnc4ccc(NC(=O)C5CCC5)cn34)cc2)cc1	1µM*
SMILES	Pf Dd2 inh
COc1cccc(-c2nc3cnccn3c2NCCC(=O)Nc2ccc(F)cc2C)c1	i
CN(C)c1nc2c(c(=O)[nH]1)CCN(Cc1cccc(F)c1F)CC2	i[5.79 µM]
CC1CCN(C(=O)CSc2nc(-c3ccc(C(C)C)cc3)no2)CC1	0.891µM*
CN(CC1CCOC1)C(=O)Nc1cccc(C(F)(F)F)c1 (stereo not drawn)	i[5.79 µM]
COc1cc(NC(=O)Cn2cc(S(=O)(=O)c3ccccc3)c(=O)c3ccccc32)cc(OC)c1	i
Cc1ccc(Nc2nc(C)c(NC(=O)c3ccc(C)cc3)c(Nc3ccc(C)cc3)n2)cc1	8.91µM*
Cc1onc(-c2cnn(C)c2NCc2ccccc2)c1C(=O)N1CCN(CCO)CC1	i
Cc1noc(-c2cccn3c(CNC(=O)c4ccccc4)nnc23)n1	-10.5%
O=C(CSc1nc2cc(C(=O)NC3CCCC3)ccc2c(=O)n1CC1CCCO1)c1ccc(F)cc1 (stereo not drawn)	-26.1%
Cc1ncoc1C(=O)N1CCC2(CCCN(Cc3cccc(F)c3F)C2=O)C1 (stereo not drawn)	i
O=C(Cn1cccc1-c1nc(-c2ccccc2)no1)N1CCN(c2ccccc2)CC1	17.5%
CC(C)Cc1cc(C(=O)N2CC(OCc3ccc(F)cc3)C2)on1	2.1%
CCS(=O)(=O)N1CCC(n2c(C)cnc2C2CC2)CC1	-12.4%
CC1=C(C(=O)Nc2ccc(C)cc2C)C(c2cccn2C)n2ncnc2N1 (stereo not drawn)	10.2%
O=C(O)C1CN(C(=O)N2CCOCC2)CCN(C2CCOCC2)C1 (stereo not drawn)	1.7%
COc1ccccc1C(=O)N1CCCN(C)c2ccccc21	-12.3%
COc1ccc(CN2CC[C@@](C)(O)[C@H](N3CCCC3)C2)cc1	21.3%[5.79 µM]
Cn1ncc2c(C(=O)NC3CC3)cc(-c3cccc(C(F)(F)F)c3)nc21	-21.8%
O=C(c1n[nH]c(=O)c2ccccc12)N1CCC(Cc2noc(C3CCOCC3)n2)C1 (stereo not drawn)	5.6%
Cc1cccc(N(C)c2ccc3cc(S(=O)(=O)N4CCCC4)ccc3n2)c1	2.1%
COC(=O)C1CCCN1C(=O)c1c(C)oc2c1CN(Cc1ccc(C)cc1)CC2 (stereo not drawn)	-27.1%
CCNC(=O)c1ccc(CSc2nc3ccncc3n2Cc2ccc(F)cc2)cc1	7.94µM*
CCc1nc2c(c(-c3ccc(Cl)cc3)n1)CN(CC1CC1)CC2	4.47µM*
CN(C)C(=O)C1CN(C(=O)c2ccc(C#N)cc2)CC12CCOCC2 (stereo not drawn)	15.9%
Cc1nn(-c2ccccn2)c(C)c1[C@@H]1C=C[C@@H](NC(=O)NCc2ccccc2)C1	i
SMILES	Pf Dd2 inh
Cn1cc(CN(C(=O)Nc2ccccc2)C2CCCCC2)c2ccccc21	3.16µM*
COc1cccc(S(=O)(=O)N2CCC(n3cnnc3C(C)C)CC2)c1	13.7%
COc1ccc(Cl)c2sc(NC(=O)c3ccc(S(=O)(=O)N4CCCC4)cc3)nc12	2.0%
CCc1ccc(CN2CCCC(CO)(Cc3ccc(F)cc3F)C2)cc1 (stereo not drawn)	-2.4%
COCc1nncn1C1CCN(S(=O)(=O)c2cccc(C)c2)CC1	4.9%
O=C(CCC1CCCC1)N1CCN(C(=O)N2CC3CC(C2)[C@H]2CCCC(=O)N2C3)CC1 (stereo partly drawn)	i
CCn1nccc1C(=O)N1CCCN(S(C)(=O)=O)c2ccccc21	i
Cc1ccc(S(=O)(=O)c2nc(-c3cccs3)oc2SC(C)C)cc1	-9.4%
COc1ccc(-c2cnc3n2CC(C(=O)N2CCOCC2)CC3)cc1 (stereo not drawn)	-4.3%
Cc1ccc(Cn2cc(-c3ccncc3)cc2C(=O)N2CCN(C)CC2)cc1	6.31µM*
CC(Cc1ccncc1)Nc1nccc(-c2cnn(-c3ccccc3F)c2)n1 (stereo not drawn)	5.01µM*
Cc1nc(CN2Cc3nc(-c4ccccc4)ccc3OCC2=O)cs1	-16.5%[44.1 µM]
Cc1ccccc1N(C)C1CN(Cc2cccnc2)C1	12.6µM*
N#Cc1cccc(C(=O)N2CCCCCCNC(=O)CC2)c1	6.0%
CCNC(=O)c1cc(NC(=O)CC)cc2nc(C)ccc12	-16.2%
Cc1ccc(-c2nn3c(=O)cc(CN4CCN(C(=O)COc5ccc(C)c(C)c5)CC4)nc3s2)cc1	-5.7%
Cc1cc(NC(=O)Cn2ccn3nc(-c4ccc(F)cc4)c(CO)c3c2=O)n[nH]1	8.1%
CC1=C[C@@H](CN2CCC(C(N)=O)CC2)[C@H](C(C)C)C[C@H]1Cc1nnc(-c2ccc(N(C)C)cc2)o1	3.55µM*
